Measured values from paper PMC4336329 (PLoS ONE, 2015).
Among all 310,000 compounds or so, about 2,200 (0.71%) showed an effect of 50% or more. Effects have a minus sign here. This is one part of a sample in which strong results are shown more often than they occur.

Molecular target: human ether-à-go-go-related gene (hERG) potassium channel (human, UniProt Q12809)
Assay: primary screen, population patch clamp on CHO cells stably expressing hERG; higher = less effect of the substance

Sequence of human ether-à-go-go-related gene (hERG) potassium channel (Q12809 whole entry, looked up): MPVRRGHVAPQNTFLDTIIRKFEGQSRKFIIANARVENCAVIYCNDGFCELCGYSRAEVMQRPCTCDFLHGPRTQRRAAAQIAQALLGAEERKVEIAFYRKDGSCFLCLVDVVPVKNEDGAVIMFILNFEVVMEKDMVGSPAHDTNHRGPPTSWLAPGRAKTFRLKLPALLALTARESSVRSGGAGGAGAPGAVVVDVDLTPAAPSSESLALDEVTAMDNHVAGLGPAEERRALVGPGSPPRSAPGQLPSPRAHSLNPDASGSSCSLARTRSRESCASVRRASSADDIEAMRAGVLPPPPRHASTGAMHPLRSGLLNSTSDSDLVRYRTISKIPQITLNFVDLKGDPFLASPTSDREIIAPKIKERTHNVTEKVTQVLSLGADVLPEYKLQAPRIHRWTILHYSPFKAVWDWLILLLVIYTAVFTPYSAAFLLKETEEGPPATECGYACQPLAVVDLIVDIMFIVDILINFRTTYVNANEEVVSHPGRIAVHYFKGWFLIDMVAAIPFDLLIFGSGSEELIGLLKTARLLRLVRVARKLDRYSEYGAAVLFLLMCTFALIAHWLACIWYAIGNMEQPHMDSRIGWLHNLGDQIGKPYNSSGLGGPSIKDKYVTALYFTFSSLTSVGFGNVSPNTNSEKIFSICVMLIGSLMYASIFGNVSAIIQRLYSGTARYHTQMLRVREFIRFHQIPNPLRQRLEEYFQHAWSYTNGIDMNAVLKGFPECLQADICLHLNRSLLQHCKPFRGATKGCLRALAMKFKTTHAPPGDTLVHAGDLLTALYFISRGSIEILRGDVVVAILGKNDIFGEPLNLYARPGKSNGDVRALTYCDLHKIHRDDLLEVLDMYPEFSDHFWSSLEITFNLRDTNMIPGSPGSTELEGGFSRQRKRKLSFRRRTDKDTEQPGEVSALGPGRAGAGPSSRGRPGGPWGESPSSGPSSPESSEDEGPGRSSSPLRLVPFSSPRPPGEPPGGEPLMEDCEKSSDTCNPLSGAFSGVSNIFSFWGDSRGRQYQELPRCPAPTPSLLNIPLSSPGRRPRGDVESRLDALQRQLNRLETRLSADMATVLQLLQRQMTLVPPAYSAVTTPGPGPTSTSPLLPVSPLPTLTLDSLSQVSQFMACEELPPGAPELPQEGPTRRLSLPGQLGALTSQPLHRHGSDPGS

| Compound | hERG current change (%, negative = inhibition) at 1uM [%] |
| --- | --- |
| COc1cccc(OCC(O)CN2CCC(Cc3ccccc3)CC2)c1.Cl (stereo not shown) | -55.6 |
| COc1ccc(C(=O)N/C(=C/c2ccc(Cl)cc2)C(=O)NCc2ccncc2)cc1 | -38.4 |
| CN1C(C(=O)NCc2ccc(OC(F)(F)F)cc2)CC2Cn3c(nc4cc5ccccc5cc43)C21 (stereo not shown) | -14.7 |
| CCNC(=O)c1ccc(NC(=O)CC2SC(N3CCCCC3)=NC2=O)cc1 (stereo not shown) | -1.11 |
| CCOc1ccc(CN2CCN(CCCn3cccn3)CC2CCO)cc1 (stereo not shown) | -83 |
| Cc1cc(Cl)ccc1N(CC(=O)NCc1ccc2c(c1)OCO2)S(C)(=O)=O | 3.99 |
| Cc1nc2c(C)cccn2c1/C(O)=C1\C(=O)C(=O)N(CCN(C)C)C1c1ccco1 (stereo not shown) | 11.2 |
| Cc1ccc(S(=O)(=O)NCCC(=O)N2CCCCCCC2)cc1 | 22.3 |
| CCCN1C2=NCCN2c2ccccc21.Cl | 0.0662 |
| COc1ccccc1N1CCN(CCCCNC(=O)c2ccc3ccccc3c2)CC1.Cl | -75.8 |
| N=c1c(C(=O)NCc2ccc(F)cc2)cc2c(=O)n3ccccc3nc2n1CC1CCCO1 (stereo not shown) | -85.3 |
| O=C(CC1OC(=O)c2ccccc21)Nc1cc(Cl)ccc1N1CCCC1 (stereo not shown) | 8.82 |
| Nc1ccccc1C(=O)NCc1ccccc1 | 1.59 |
| C/C(=N\NC(=O)c1cc(C)[nH]n1)c1ccc(-c2ccccc2)cc1 | 13.7 |
| O=c1[nH]cnc2sc(-c3ccccc3)cc12 | 6.92 |
| C#CCOc1ccc(Br)cc1C(c1c(C)[nH][nH]c1=O)c1c(C)[nH][nH]c1=O | 11.6 |
| Cc1ccc2c(CN3CCN(CCO)CC3)cc(=O)oc2c1 | -52.1 |
| O=C(N/C(=C/c1cccc([N+](=O)[O-])c1)C(=O)N1CCOCC1)c1ccc(Br)cc1 | -19.6 |
| CC1C(=O)NC(=O)C1c1ccccc1 (stereo not shown) | 13.3 |
| COc1ccc(CCN(C)Cc2ccc(OCc3ccccc3)c(OC)c2)cc1OC | -42.9 |

| Compound | hERG current change (%, negative = inhibition) at 1uM [%] |
| --- | --- |
| CCOC(=O)c1cc(-c2ccccc2)sc1NC(=O)CSc1nnc(N)s1 | 2.01 |
| Cc1ccc(S(=O)(=O)CC(=O)c2ccc(C(C)(C)C)cc2)cc1 | 2.43 |
| Cl.c1coc(CNc2nc(N3CCCCC3)nc3ccccc23)c1 | -80.8 |
| Cc1ccc(NC(=O)/C(C#N)=C/c2ccc(C)s2)c(C)c1 | 14.2 |
| O=C(CCCN1CCC(n2c(=O)[nH]c3ccccc32)CC1)c1ccc(F)cc1 | -80.8 |
| CCn1cc(-c2nnnn2-c2ccc(Cl)cc2)c(=O)c2ccccc21 | -16.3 |
| COc1cccc(NC(=S)N2CCN(c3ccc([N+](=O)[O-])cc3)CC2)c1 | -9.45 |
| CC(=O)NC(NC(C)=O)c1ccc(Br)cc1 | -1.9 |
| O=C(CN(C(=O)c1csnn1)c1ccccc1C(F)(F)F)NC1CCCCC1 | 14.5 |
| O=C1C2CCCCN2C(=O)N1CCCCN1CCN(c2ccc([N+](=O)[O-])cc2)CC1 (stereo not shown) | -80.7 |
| CC1CC(C)CN(Cc2nc(N)nc(Nc3ccccc3)n2)C1 (stereo not shown) | -52.3 |
| COc1cc(OC)cc(-c2nnc(Nc3nc4c(F)cccc4s3)o2)c1 | 6.96 |
| CC1CCCN(C(=O)CN2CCC(c3nc4ccc(Cl)cc4[nH]3)CC2)C1 (stereo not shown) | -35.9 |
| Cc1ccc(CC(=O)NC2CCN(Cc3ccccc3)CC2)cc1 | 7.9 |
| CCC1CCCCN1CC(=O)c1ccc(OC(F)F)cc1 (stereo not shown) | -80.2 |
| Cc1ccc(C)c(-n2c(SCC(=O)Nc3nonc3C)nnc2-c2ccoc2C)c1 | 9.3 |
| COc1ccc2nc(C)cc(N3CCN(c4ccccc4)CC3)c2c1 | -29 |
| CCCOc1ccc(C2C(C(=O)OC)=CN(CCOC)C=C2C(=O)OC)cc1 | -5.54 |
| CCN(CC)S(=O)(=O)c1ccc(C(=O)NCc2ccc3[nH]c4c(c3c2)CCCC4)cc1 | 16.4 |
| CCOC(=O)C1(CCc2ccccc2)CCN(Cc2cnc(N(C)C)s2)CC1 | -86.4 |

| Compound | hERG current change (%, negative = inhibition) at 1uM [%] |
| --- | --- |
| CCCCCCn1c(CN2CCN(Cc3ccccc3)CC2)nc2c1c(=O)n(C)c(=O)n2C | -47.2 |
| COc1cccc(NC(=O)C(NCC(C)(C)CN(C)C)c2ccccc2)c1.O=C(O)C(=O)O (stereo not shown) | -12.7 |
| COc1ccccc1C1CCN(Cc2ccccc2)CC1 | 8.45 |
| O=C(COC(=O)c1ncc(Cl)c(Cl)c1Cl)NC1CCS(=O)(=O)C1 (stereo not shown) | -1.03 |
| CCOc1ccccc1NC(=O)CSc1nc2ccccc2c(=O)n1CC1CCCO1 (stereo not shown) | -35.6 |
| O=C(NC1CC2CCCC(C1)N2Cc1cccs1)c1ccc([N+](=O)[O-])cc1 (stereo not shown) | -78.6 |
| C(=C\c1ccccc1)/CSc1nnc(-c2ccncc2)n1Cc1ccco1 | -26.9 |
| CC(=O)c1coc2ccc(OCC(=O)O)cc12 | -0.294 |
| CN(Cc1cccc2cnccc12)C(=O)CCc1nnc(CCc2ccccc2)o1 | -5.46 |
| CCC1=Nc2cc(C(=O)NCCCN3CCOCC3)ccc2Sc2ccc(Br)cc21 | 15.9 |
| O=C(Nc1ccccc1N1CCCC1)c1ccc([N+](=O)[O-])o1 | 1.03 |
| O=C(NCc1ccco1)c1cnc2ccccn2c1=O | 5.25 |
| O=C1CCN(Cc2ccccc2)CCN1[C@H](COc1ccccc1)c1ccccc1 | 2.66 |
| O=S(=O)(c1ccccc1)N1CCN(Cc2ccc(Cl)cc2)CC1 | -2.04 |
| CN(CCc1ccccc1)C1CCCN(S(=O)(=O)c2cccc(F)c2)C1 (stereo not shown) | -2.76 |
| O=C(Nc1ccccc1Cl)c1cc(S(=O)(=O)N2CCCCC2)ccc1N1CCOCC1 | -5.21 |
| C=CCNC(=O)CSc1ccc(Cl)cc1 | 13.7 |
| CC(=O)Nc1cccc(C(=O)OCc2ccc([N+](=O)[O-])cc2)c1 | -13.5 |
